From PubChem BioAssay (NCATS) come the findings set out here.

Results filed as inconclusive are left out. Unmarked numbers belong to inactive results. Activity calls are given as the source filed them. The call rests on the fitted dose curve; in most records, active means well fitted inhibition curve with a large enough effect; inconclusive means small, poorly fitted or top-dose-only effect; inactive means flat fitted curve, though single readings scatter.
Further: nearly all actives have a fitted effect of over 65% in size.
On the % scale 0 is the no-effect control and ±100 the full control effect.

Sequence of Phospholipid hydroperoxide glutathione peroxidase GPX4 (Homo sapiens) (P36969 whole entry, looked up): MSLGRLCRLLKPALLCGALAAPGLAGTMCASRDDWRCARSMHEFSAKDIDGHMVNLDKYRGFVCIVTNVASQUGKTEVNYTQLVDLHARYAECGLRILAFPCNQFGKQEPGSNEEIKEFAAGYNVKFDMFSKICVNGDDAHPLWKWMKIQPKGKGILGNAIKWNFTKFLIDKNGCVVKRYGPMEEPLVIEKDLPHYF

In one assay the target is Glutathione peroxidase 1 (Homo sapiens) (UniProt P07203). Nature of the assay: Primary qHTS Assay for Inhibitors of Recombinant Selenoprotein Glutathione Peroxidase 1 (GPX1) (AID 1845191). As to conditions: recombinant GPX1, GR-coupled NADPH fluorescence, 15 min; series mostly up to 48.8 µM; activity, negative = inhibition: at the top concentration. Put shortly: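 10 nM GPX1 + cpd, 30 min RT; start w/ 1 mM GSH, 0.5 mM cumene hydroperoxide, 0.5 mM NADPH, 100 nM GR, 0.01% BSA; buffer 50 mM Tris-HCl pH 7.5, 2 mM EDTA, 150 mM NaCl; Fl 340/450, 0 & 15 min.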
Sequence of Glutathione peroxidase 1 (Homo sapiens) (P07203 whole entry, looked up): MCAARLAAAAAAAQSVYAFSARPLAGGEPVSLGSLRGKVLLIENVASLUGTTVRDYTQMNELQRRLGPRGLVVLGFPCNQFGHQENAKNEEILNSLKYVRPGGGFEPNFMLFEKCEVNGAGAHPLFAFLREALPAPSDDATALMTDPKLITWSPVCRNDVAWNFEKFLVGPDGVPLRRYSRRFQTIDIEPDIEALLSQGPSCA
Consider `O=C1NCCN1CCN1CCC(c2cn(-c3ccc(F)cc3)c3ccc(Cl)cc23)CC1`, for which the “activity, negative = inhibition” value is -25.9%.
On to `CCN(CC)C(=O)C1CN2CCc3cc(OC)c(OC)cc3C2CC1OC(C)=O` (configuration not stated), for which the outcome was inactive.
Turning to `CCCC(=O)O[C@]1(C(=O)CCl)[C@@H](C)C[C@H]2[C@@H]3CCC4=CC(=O)C=C[C@]4(C)[C@@]3(F)C(=O)C[C@@]21C`, the result was inactive.
Same read-out and setting: the same measure for `CCOC(=O)[C@H](CCc1ccccc1)N[C@@H](C)C(=O)N(CC(=O)O)C1Cc2ccccc2C1`: “inactive”; for `CCC(C(=O)OCCN1CCOC(c2ccccc2)C1C)c1ccccc1` (configuration not stated): “inactive”; for `CCN1CCN(C(=O)N[C@@H](C(=O)N[C@@H]2C(=O)N3[C@@H]2SC(C)(C)[C@H]3C(=O)O)c2ccccc2)C(=O)C1=O`: “inactive”.
On to `Cc1cccc(N(C)C(=S)Oc2ccc3c(c2)C2CCC3C2)c1` (configuration not stated), for which the “activity, negative = inhibition” value is -1.35%.
On the same count and under the same terms, the figure for `COC(=O)/C=C\C(=O)OC` is -15.6%.
`CCOC(=O)O[C@]1(C(=O)OCCl)CC[C@H]2[C@@H]3CCC4=CC(=O)C=C[C@]4(C)[C@H]3[C@@H](O)C[C@@]21C`: the Potency entry was “inactive”.
Consider `O=C(CCCCC(=O)Nc1c(I)cc(I)c(C(=O)O)c1I)Nc1c(I)cc(I)c(C(=O)O)c1I`, for which the “activity, negative = inhibition” value is -7.03%.
As for `C#CC(C)(CC)OC(=O)c1ccccc1C(=O)O` (configuration not stated), the “activity, negative = inhibition” value was -7.62%.
Take `Nc1ccc2cc3ccc(N)cc3nc2c1`: the outcome was inactive.
The same measure, in the same setting: the entry for `N#Cc1cc(NC(=O)C(=O)O)c(Cl)c(NC(=O)C(=O)O)c1` is “inactive”.
Regarding `C[C@@H](C1=C(CCN(C)C)Cc2ccccc21)c1ccccn1`, the “activity, negative = inhibition” value is -5.3%.
Consider `CC(Oc1c(Cl)cccc1Cl)C1=NCCN1` (configuration not stated), for which the outcome was inactive.
The same measure, in the same setting: the same measure for `CC1CCCCN1CCCOC(=O)c1ccc(OC2CCCCC2)cc1` (configuration not stated): “inactive”.
As for `C/C(=C(/OCCOc1ccc(Cl)cc1)c1ccc(Cl)cc1Cl)n1ccnc1`, the “activity, negative = inhibition” value was 0.683%.
Regarding `CCCCN(CCN(CCCC)C(=O)N1CCOCC1)C(=O)N1CCOCC1`, the result was inactive.
With `OCCOCCN1CCN(C(c2ccccc2)c2ccc(Cl)cc2)CC1` (configuration not stated), the “activity, negative = inhibition” value was -23%.
Still for that read-out and setting: the same measure for `CC(C)(C)C(O)/C=C/c1ccc2c(c1)OCO2` (configuration not stated): 2.43%.
Take `O=C(c1ccccc1)c1ccccc1`: the result was inactive.
Consider `CNC(=O)c1c(I)c(NC(C)=O)c(I)c(C(=O)O)c1I`, for which the “activity, negative = inhibition” value was -8.31%.
Same read-out and setting: the same measure for `CCOC(=O)NNc1nncc2ccccc12`: -8.73%.
`CCCCC(=O)OCC(=O)[C@H]1[C@H](C)C[C@H]2[C@@H]3C[C@H](F)C4=CC(=O)C=C[C@]4(C)[C@@]3(F)[C@@H](O)C[C@@]21C`: the outcome was inactive.
For `CC(=O)OCC(=O)[C@@]1(O)[C@H](OC(C)=O)C[C@H]2[C@@H]3CCC4=CC(=O)C=C[C@]4(C)[C@@]3(F)[C@@H](O)C[C@@]21C`, the “activity, negative = inhibition” value is -11.3%.
In the case of `Oc1ccccc1`, the “activity, negative = inhibition” value was -13.6%.
Consider `Nc1c(I)cc(I)c(C(=O)N(CCC(=O)O)c2ccccc2)c1I`, for which the “activity, negative = inhibition” value was -10%.
In the case of `Cc1cc(O)c2c(O)c3c(O)cccc3cc2c1`, the “activity, negative = inhibition” value was -18.9%.
As for `CCCCC/C=C\C/C=C\CCCCCCCC(=O)NC(C)c1ccccc1` (configuration not stated), the “activity, negative = inhibition” value was -17.6%.
With `COC(=O)CCCCC(CCSS/C(CCO)=C(\C)N(C=O)Cc1cnc(C)nc1N)SC(C)=O` (configuration not stated), the “activity, negative = inhibition” value is -5.62%.
`CCC1=C[C@@H]2CN(C1)Cc1c([nH]c3ccccc13)[C@@](C(=O)OC)(c1cc3c(cc1OC)N(C)[C@H]1[C@@](O)(C(=O)OC)[C@H](OC(C)=O)[C@]4(CC)C=CCN5CC[C@]31[C@@H]54)C2`: the Potency entry is “inactive”.
`O=C(O)/C=C(\CC(=O)O)C(=O)O`: the “activity, negative = inhibition” value is -7.23%.
In the case of `CC(=O)Nc1c(I)c(NC(C)=O)c(I)c(C(=O)O)c1I`, the “activity, negative = inhibition” value is 3.99%.
Regarding `CC(=O)N(c1onc(C)c1C)S(=O)(=O)c1ccc(N)cc1`, the “activity, negative = inhibition” value was -14.7%.
As for `Cc1ccc(Cl)c(OCC(O)CNC(C)(C)C)c1` (configuration not stated), the “activity, negative = inhibition” value was -15%.
In the case of `CC(C)(Oc1ccc(Cl)cc1)C(=O)OCCCOC(=O)C(C)(C)Oc1ccc(Cl)cc1`, the “activity, negative = inhibition” value was 3.76%.

The target of another assay is Phospholipid hydroperoxide glutathione peroxidase GPX4 (Homo sapiens) (UniProt P36969). Briefly: Primary qHTS Assay for Inhibitors of Recombinant Selenoprotein Glutathione Peroxidase 4 (GPX4) (AID 1845192). As to conditions: recombinant GPX4, GR-coupled NADPH fluorescence, 15 min; series mostly up to 50 µM; activity change, negative = inhibition: at the top concentration. Put shortly:
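NADPH consumption, followed by fluorescence at 340/450 nm between 0 and 15 min, reports GPX4 activity via coupled glutathione reductase (100 nM). Enzyme 200 nM was pre-exposed to compound 30 min; 0.5 mM cumene hydroperoxide and 1 mM GSH served as substrates.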
Turning to `O=C1NCCN1CCN1CCC(c2cn(-c3ccc(F)cc3)c3ccc(Cl)cc23)CC1`, the “activity change, negative = inhibition” value is -18.5%.
With `CCN(CC)C(=O)C1CN2CCc3cc(OC)c(OC)cc3C2CC1OC(C)=O` (configuration not stated), the result was inactive.
In the case of `CCCC(=O)O[C@]1(C(=O)CCl)[C@@H](C)C[C@H]2[C@@H]3CCC4=CC(=O)C=C[C@]4(C)[C@@]3(F)C(=O)C[C@@]21C`, the result was inactive.
On to `CCOC(=O)[C@H](CCc1ccccc1)N[C@@H](C)C(=O)N(CC(=O)O)C1Cc2ccccc2C1`, for which the outcome was inactive.
For `CCC(C(=O)OCCN1CCOC(c2ccccc2)C1C)c1ccccc1` (configuration not stated), the result was inactive.
On the same count and under the same terms, the entry for `CCN1CCN(C(=O)N[C@@H](C(=O)N[C@@H]2C(=O)N3[C@@H]2SC(C)(C)[C@H]3C(=O)O)c2ccccc2)C(=O)C1=O` is “inactive”.
Turning to `Cc1cccc(N(C)C(=S)Oc2ccc3c(c2)C2CCC3C2)c1` (configuration not stated), the “activity change, negative = inhibition” value is 4.11%.
Still for that read-out and setting: the figure for `COC(=O)/C=C\C(=O)OC` is -14.9%.
Take `CCOC(=O)O[C@]1(C(=O)OCCl)CC[C@H]2[C@@H]3CCC4=CC(=O)C=C[C@]4(C)[C@H]3[C@@H](O)C[C@@]21C`: the Potency entry was “inactive”.
On to `O=C(CCCCC(=O)Nc1c(I)cc(I)c(C(=O)O)c1I)Nc1c(I)cc(I)c(C(=O)O)c1I`, for which the “activity change, negative = inhibition” value is -2.87%.
As to `C#CC(C)(CC)OC(=O)c1ccccc1C(=O)O` (configuration not stated), the “activity change, negative = inhibition” value is -1.46%.
As to `Nc1ccc2cc3ccc(N)cc3nc2c1`, the result was inactive.
Regarding `N#Cc1cc(NC(=O)C(=O)O)c(Cl)c(NC(=O)C(=O)O)c1`, the outcome was inactive.
With `C[C@@H](C1=C(CCN(C)C)Cc2ccccc21)c1ccccn1`, the “activity change, negative = inhibition” value is 3.95%.
As to `CC(Oc1c(Cl)cccc1Cl)C1=NCCN1` (configuration not stated), the result was inactive.
The same measure, in the same setting: the same measure for `CC1CCCCN1CCCOC(=O)c1ccc(OC2CCCCC2)cc1` (configuration not stated): “inactive”.
Regarding `C/C(=C(/OCCOc1ccc(Cl)cc1)c1ccc(Cl)cc1Cl)n1ccnc1`, the result was inactive.
Same read-out and setting: the entry for `CCCCN(CCN(CCCC)C(=O)N1CCOCC1)C(=O)N1CCOCC1` is “inactive”.
For `OCCOCCN1CCN(C(c2ccccc2)c2ccc(Cl)cc2)CC1` (configuration not stated), the “activity change, negative = inhibition” value is -1.44%.
`CC(C)(C)C(O)/C=C/c1ccc2c(c1)OCO2` (configuration not stated): the result was inactive.
As to `O=C(c1ccccc1)c1ccccc1`, the outcome was inactive.
On to `CNC(=O)c1c(I)c(NC(C)=O)c(I)c(C(=O)O)c1I`, for which the “activity change, negative = inhibition” value is -12.9%.
Same read-out and setting: the figure for `CCOC(=O)NNc1nncc2ccccc12` is -1.01%; for `CCCCC(=O)OCC(=O)[C@H]1[C@H](C)C[C@H]2[C@@H]3C[C@H](F)C4=CC(=O)C=C[C@]4(C)[C@@]3(F)[C@@H](O)C[C@@]21C` it is 3.24%.
On the same count and under the same terms, the same measure for `CC(=O)OCC(=O)[C@@]1(O)[C@H](OC(C)=O)C[C@H]2[C@@H]3CCC4=CC(=O)C=C[C@]4(C)[C@@]3(F)[C@@H](O)C[C@@]21C`: -10.8%; for `Oc1ccccc1`: -8.21%; for `Nc1c(I)cc(I)c(C(=O)N(CCC(=O)O)c2ccccc2)c1I`: -10.3%.
`Cc1cc(O)c2c(O)c3c(O)cccc3cc2c1`: the “activity change, negative = inhibition” value is -18.3%.
With `CCCCC/C=C\C/C=C\CCCCCCCC(=O)NC(C)c1ccccc1` (configuration not stated), the “activity change, negative = inhibition” value is 3.39%.
The same measure, in the same setting: the same measure for `COC(=O)CCCCC(CCSS/C(CCO)=C(\C)N(C=O)Cc1cnc(C)nc1N)SC(C)=O` (configuration not stated): 2.31%.
With `CCC1=C[C@@H]2CN(C1)Cc1c([nH]c3ccccc13)[C@@](C(=O)OC)(c1cc3c(cc1OC)N(C)[C@H]1[C@@](O)(C(=O)OC)[C@H](OC(C)=O)[C@]4(CC)C=CCN5CC[C@]31[C@@H]54)C2`, the Potency result is “inactive”.
Take `O=C(O)/C=C(\CC(=O)O)C(=O)O`: the result was inactive.
Same read-out and setting: the entry for `CC(=O)Nc1c(I)c(NC(C)=O)c(I)c(C(=O)O)c1I` is “inactive”.
In the case of `CC(=O)N(c1onc(C)c1C)S(=O)(=O)c1ccc(N)cc1`, the “activity change, negative = inhibition” value was -4.35%.
Same read-out and setting: the figure for `Cc1ccc(Cl)c(OCC(O)CNC(C)(C)C)c1` (configuration not stated) is -14.4%.
In the case of `CC(C)(Oc1ccc(Cl)cc1)C(=O)OCCCOC(=O)C(C)(C)Oc1ccc(Cl)cc1`, the outcome was inactive.
